This is part of a sample that, as a whole, favours compounds with a hit. Of some 83,000 tested, about 20% had one in any assay.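 Results are percent growth after 48 hours of single-concentration exposure. 100 means growth as in untreated cells, lower positive values show inhibition; negative values down to -100 show cell death.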 Values without a mark were called inactive. The source made the active and inactive calls. Rule for the calls: active = growth percent below 10; inactive = the rest.

Here are results for 39 compounds from PubChem BioAssay (NCI).

The assay relates to HL-60(TB) leukemia. As to the kind of experiment: NCI-60 one-dose screen, 48 h (100 = growth as untreated, 0 = no growth, -100 = all killed). The settings on record: 10 µM unless noted.
With `CCN1CCN(C(=O)[C@@]2(C)CC[C@]3(C)CC[C@]4(C)C(=CC(=O)[C@@H]5[C@@]6(C)CC[C@H](OC7C[C@@H](O)[C@@H](O)C(C)O7)C(C)(C)[C@@H]6CC[C@]54C)[C@@H]3C2)CC1` (some centres undefined), the growth was -57.2% (active).
Under `COc1cc(NCc2cn(-c3ccc(C(=O)O)cc3)nc2-c2ccc(C(=O)O)cc2)cc(OC)c1OC` stands 120%; under `CC(C)(C)c1cc(Br)cc(C(C)(C)C)c1O`, 94.1%; under `CC(C)(C)c1cc(C=O)cc(C(C)(C)C)c1O`, -23.5% (active).
To `NNc1ncnc2cccc(Cl)c12` belongs 99.9%; to `COCc1nc(NS(=O)(=O)c2ccc(N)cc2)nc(C)c1Br`, 114%; to `O=C1CCCC1[n+]1ccccc1` (centres undefined), 88.1%.
As to `COC1/C=C/OC2(C)Oc3c(C)c(O)c4c(O)c(c(/C=N/N(c5ccccc5)c5ccccc5)c(O)c4c3C2=O)NC(=O)C(C)=C/C=C/C(C)C(O)C(C)C(O)C(C)C(OC(C)=O)C1C` (centres undefined), the growth was 53.1%.
For the compound `CCCC(=O)c1cccs1`, the growth is 87.9%.
On to `Oc1[nH]c2cc(Cl)ccc2c1/C=c1/ccc2c(c1)N=C(c1cc(F)cc(F)c1)N=2`, for which the growth is -9.98% (active).
For `Fc1ccc(NC(c2ccc(F)cc2)C2CCN(CCCCc3ccccc3)CC2)cc1` (centres undefined), the growth was 10.8%.
To `COc1cc2cc(CN3CCN(c4nccc(-c5ccc6ccccc6c5)n4)CC3)c(=O)[nH]c2cc1OC` belongs 9.75% (active); to `COc1cc2c(cc1O)[C@@]1(C)[C@H](c3ccccc3Br)OC(=O)N1CC2`, 73.3%; to `O=S(=O)(Oc1ccc(Br)cc1)c1ccc(Cl)cc1`, 85.3%.
Regarding `Nc1c(C(=O)Nc2ccncc2)sc2nc3c(cc12)CCCCC3`, the growth was 55.5%.
`N#Cc1c(Nc2ccccc2)nc2n(c1=O)-c1ccccc1Sc1ccccc1-2`: the growth is 79.6%.
Consider `C[C@@H]1COCCN1c1cc(C2([S@](C)(=N)=O)CC2)nc(-c2ccnc3[nH]ccc23)n1`, for which the growth is -9.62% (active).
To `Cc1c(O)cccc1O` belongs 110%.
Under `O=C1NC(=S)N[C@H]1CC(=O)n1cnc2ccccc21` stands 109%.
Under `COc1ccc(/C=C/C(=O)c2ccc(Oc3ncnc4ccccc34)cc2)cc1OC` stands 54.7%; under `NC(N)=NC(N)=NCCCc1ccco1`, 83.1%.
`CC(C)CNCC(O)COc1ccc(C(C)(C)c2ccc(OCC(O)CNCC(C)C)cc2)cc1` (centres undefined): the growth was 26%.
For the compound `COc1cc(CNS(=O)(=O)c2ccc(C)cc2)ccc1OCc1cn(-c2ccc(Br)cc2)nn1`, the growth is 106%.
Under `CN1CCc2c(sc3nc4n(-c5ccc(Cl)cc5)cnn4c(=O)c23)C1` stands 105%; under `COc1ccc(OC)c(/C=C2\COc3ccc(O)c(O)c3C2=O)c1`, -11% (active); under `CC1(O)CCC2CC3OC3(C)CCC3OC3(C)CCC1C2(C)C` (centres undefined), 120%.
Regarding `COc1cc(/C(Cl)=C/C=C/C(=O)c2c(C)[n+]([O-])c3ccc(Cl)cc3[n+]2[O-])cc(OC)c1OC`, the growth was 11.9%.
Take `Ic1ccc(Nc2nc3nonc3nc2Nc2ccc(I)cc2)cc1`: the growth is -50.2% (active).
As to `CCC(C)(C)C(=O)O[C@H]1C[C@@H](C)C=C2C=C[C@H](C)[C@H](CC[C@@H]3CC(SCCN)CC(=O)O3)[C@H]21` (some centres undefined), the growth is 37.6%.
To `Clc1ccccc1-c1cnn2cc(-c3ccccc3)cnc12` belongs 96.2%.
Under `C[n+]1cccc(NC(=O)c2ccc3ccc4ccc(C(=O)Nc5ccc[n+](C)c5)nc4c3n2)c1` stands 61.4%; under `COc1cc(-c2cc(-c3ccc(Nc4nc(Nc5ccccc5)nc(Nc5ccc(Cl)cc5)n4)cc3)nc(N)n2)cc(OC)c1OC`, 96.8%.
As to `Cc1cnc(NC(=O)C(Cc2ccccc2)NC(=O)c2ccccc2)s1` (centres undefined), the growth is 38.7%.
To `Cc1[nH]c(-c2nc3ccccc3[nH]2)c(C)c1C(=O)NNc1ccc(Cl)cc1` belongs 103%; to `O=C1NC(Cc2c[nH]c3ccccc23)C(=O)N1Cc1ccc(Cl)cc1` (centres undefined), 74%; to `COc1ccc(C(=O)c2sc3nc(-c4cccs4)ccc3c2N)cc1OC`, 23.3%.
To `CC(=O)Nc1ccc(S(=O)(=O)N2C(=O)CCC2C(=O)Nc2ccc(Br)cc2)cc1` (centres undefined) belongs 15.5%; to `Cc1ccccc1COc1ccc(-c2ccnn2-c2ccc(Cl)cc2)cc1`, 13.3%; to `CCN(CC)CCOC(=O)c1ccc(NC(=O)Nc2cccc(Cl)c2)cc1`, 103%.
